Values joined by “and” are separate entries in the source; they are usually repeats but may differ in a detail not shown here. Equal values may be shown once. Records with an inconclusive call do not appear. Active and inactive are the calls of the source. Rule for the calls, unless noted: active = hit-call score of the fitted dose curve at least 0.9, where 1 is the maximum; inactive = score below 0.9.
What was measured:
[1] = target: human RAR-related Orphan Receptor gamma (RORg), RORC (gene 6097) (UniProt P51449); experiment: ATG_RORg_TRANS: Attagene TRANS-FACTORIAL HepG2 Assay for human RAR-related Orphan Receptor gamma (RORg) (AID 2283011; active = hit-call score of the fitted dose curve at least 0.9, where 1 is the maximum)
human RAR-related Orphan Receptor gamma (RORg), RORC (gene 6097), sequence (P51449 whole entry, looked up, the tested form may be a part): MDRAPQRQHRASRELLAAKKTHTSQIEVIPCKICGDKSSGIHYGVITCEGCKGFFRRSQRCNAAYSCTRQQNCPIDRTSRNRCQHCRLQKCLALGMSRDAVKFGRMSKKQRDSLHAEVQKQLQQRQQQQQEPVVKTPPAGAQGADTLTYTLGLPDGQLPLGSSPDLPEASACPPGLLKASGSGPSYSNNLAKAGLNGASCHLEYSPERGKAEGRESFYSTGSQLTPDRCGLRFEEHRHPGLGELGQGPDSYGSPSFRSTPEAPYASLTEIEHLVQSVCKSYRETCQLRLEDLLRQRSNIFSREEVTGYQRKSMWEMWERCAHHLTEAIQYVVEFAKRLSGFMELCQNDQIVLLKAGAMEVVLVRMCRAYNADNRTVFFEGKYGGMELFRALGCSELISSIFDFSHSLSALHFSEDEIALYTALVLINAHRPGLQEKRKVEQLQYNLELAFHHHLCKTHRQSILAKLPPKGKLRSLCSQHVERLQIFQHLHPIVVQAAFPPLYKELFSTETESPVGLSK
Procedure, shortened: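 Chimeric RORg-Gal4 transactivation in transfected HepG2; 24 h exposure; RT-PCR/capillary electrophoresis readout of reporter mRNA, DMSO baseline.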

[2] = target: Retinoic acid receptor RXR-alpha (Homo sapiens) (UniProt P19793); experiment: ATG_RXRa_TRANS: Attagene TRANS-FACTORIAL HepG2 Assay for human Retinoid X Receptor alpha (RXRa) (AID 2283012; active = hit-call score of the fitted dose curve at least 0.9, where 1 is the maximum)
Retinoic acid receptor RXR-alpha (Homo sapiens), sequence (P19793 whole entry, looked up, the tested form may be a part): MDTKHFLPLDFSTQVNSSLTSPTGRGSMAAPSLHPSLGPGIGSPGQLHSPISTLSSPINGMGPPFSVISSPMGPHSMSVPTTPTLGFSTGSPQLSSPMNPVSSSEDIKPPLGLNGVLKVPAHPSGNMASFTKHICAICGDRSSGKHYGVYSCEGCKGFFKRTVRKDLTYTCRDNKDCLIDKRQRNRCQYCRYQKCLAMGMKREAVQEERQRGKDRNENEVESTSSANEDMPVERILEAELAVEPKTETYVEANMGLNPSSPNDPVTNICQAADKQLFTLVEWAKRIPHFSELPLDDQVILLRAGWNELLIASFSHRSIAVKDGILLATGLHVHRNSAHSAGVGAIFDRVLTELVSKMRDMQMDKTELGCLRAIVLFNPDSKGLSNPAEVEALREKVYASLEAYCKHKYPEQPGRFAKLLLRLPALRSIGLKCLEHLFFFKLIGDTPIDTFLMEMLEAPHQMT
Procedure, shortened: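 TRANS format reporting activity of exogenous RXRa-Gal4 chimera in transiently transfected HepG2, 24 h exposure. Reporter transcripts quantified by RT-PCR with capillary electrophoresis, with gain of signal scored relative to DMSO.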

[3] = target: human Retinoid X Receptor beta (RXRb), RXRB (gene 6257) (UniProt P28702); experiment: ATG_RXRb_TRANS: Attagene TRANS-FACTORIAL HepG2 Assay for human Retinoid X Receptor beta (RXRb) (AID 2283013; active = hit-call score of the fitted dose curve at least 0.9, where 1 is the maximum)
human Retinoid X Receptor beta (RXRb), RXRB (gene 6257), sequence (P28702 whole entry, looked up, the tested form may be a part): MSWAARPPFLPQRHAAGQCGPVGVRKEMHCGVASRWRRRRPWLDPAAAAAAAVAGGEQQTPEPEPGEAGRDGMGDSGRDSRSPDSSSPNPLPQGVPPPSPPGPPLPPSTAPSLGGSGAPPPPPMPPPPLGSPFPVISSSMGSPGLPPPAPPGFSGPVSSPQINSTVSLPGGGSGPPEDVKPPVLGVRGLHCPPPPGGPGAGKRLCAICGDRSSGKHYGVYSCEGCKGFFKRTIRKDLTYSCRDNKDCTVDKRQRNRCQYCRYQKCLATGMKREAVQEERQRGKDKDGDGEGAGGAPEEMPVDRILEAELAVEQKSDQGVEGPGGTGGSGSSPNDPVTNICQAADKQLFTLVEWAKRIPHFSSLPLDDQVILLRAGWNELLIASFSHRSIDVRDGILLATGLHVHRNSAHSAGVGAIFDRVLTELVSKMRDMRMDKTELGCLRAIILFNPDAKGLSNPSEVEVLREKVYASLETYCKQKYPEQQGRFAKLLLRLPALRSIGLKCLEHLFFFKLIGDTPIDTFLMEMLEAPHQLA
Procedure, shortened: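 Readout is reporter transcript induction after 24 h dosing. It is measured by RT-PCR of total RNA followed by fluorescent capillary electrophoresis. HepG2 liver cells carry transfected multiple reporter units driven by an exogenous RXRb-Gal4 fusion; activity is relative to DMSO.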

[4] = target: human Thyroid Receptor alpha (THRa1), THRA (gene 7067) (UniProt P10827); experiment: ATG_THRa1_TRANS: Attagene TRANS-FACTORIAL HepG2 Assay for human Thyroid Receptor alpha (THRa1) (AID 2283014; active = hit-call score of the fitted dose curve at least 0.9, where 1 is the maximum)
human Thyroid Receptor alpha (THRa1), THRA (gene 7067), sequence (P10827 whole entry, looked up, the tested form may be a part): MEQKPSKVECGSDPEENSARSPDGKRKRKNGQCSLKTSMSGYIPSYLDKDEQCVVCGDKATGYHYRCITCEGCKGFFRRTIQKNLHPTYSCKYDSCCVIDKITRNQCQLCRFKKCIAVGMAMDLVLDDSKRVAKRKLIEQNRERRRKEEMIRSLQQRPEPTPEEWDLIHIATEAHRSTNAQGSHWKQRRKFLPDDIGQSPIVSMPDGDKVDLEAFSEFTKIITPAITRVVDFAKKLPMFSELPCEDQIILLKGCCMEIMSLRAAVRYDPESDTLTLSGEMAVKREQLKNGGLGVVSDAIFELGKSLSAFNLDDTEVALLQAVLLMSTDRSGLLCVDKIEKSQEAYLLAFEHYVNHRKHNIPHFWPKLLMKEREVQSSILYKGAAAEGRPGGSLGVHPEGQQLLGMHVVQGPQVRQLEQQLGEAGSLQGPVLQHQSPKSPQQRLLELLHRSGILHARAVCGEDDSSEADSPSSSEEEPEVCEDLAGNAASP
Procedure, shortened: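 Measured here is mRNA from a GAL4-UAS reporter in transfected HepG2 cells carrying a Gal4-fused receptor, 24 h post-dose. DMSO served as negative control and baseline.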

[5] = read-out: E-selectin (Homo sapiens) (UniProt P16581); experiment: BSK_3C_Eselectin: BioMAP Diversity Plus: 3C Assay for Eselectin Biomarker Activity (AID 2283015); details: primary human endothelial cells (HUVEC); actives raise or lower the signal
Procedure, shortened: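 Endpoint derived by bidirectional fitting against DMSO vehicle; signal is ELISA-detected E-selectin from primary HUVEC at 24 h post-dosing, with parallel SRB staining (0.1% SRB, 560 nm) flagging cytotoxicity.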

[6] = read-out: Interleukin-1 alpha (IL1a), IL1A (gene 3552); experiment: BSK_BE3C_IL1a: BioMAP Diversity Plus: BE3C Assay for Interleukin-1 alpha (IL1a) Biomarker Activity (AID 2283016); details: primary human bronchial epithelial cells; actives raise or lower the signal
Procedure, shortened: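 IL-1a measured by ELISA after 24 h treatment of human primary bronchial epithelial cells, with gain or loss of signal fitted versus DMSO. Parallel cultures stained with SRB gauge overt cytotoxicity.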

[7] = read-out: Monocyte Chemoattractant Protein-1 (MCP1), CCL2 (gene 6347); experiment: BSK_3C_MCP1: BioMAP Diversity Plus: 3C Assay for Monocyte Chemoattractant Protein-1 (MCP1) Biomarker Activity (AID 2283017); details: primary human endothelial cells (HUVEC); actives raise or lower the signal
Procedure, shortened: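 Using human vascular primary endothelium, researchers measured MCP-1 by ELISA 24 h after treatment, with DMSO serving as negative control for bidirectional fitting.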

[8] = read-out: Monocyte Chemoattractant Protein-1 (MCP1), CCL2 (gene 6347); experiment: BSK_4H_MCP1: BioMAP Diversity Plus: 4H Assay for Monocyte Chemoattractant Protein-1 (MCP1) Biomarker Activity (AID 2283018); details: primary human endothelial cells (HUVEC); actives raise or lower the signal
Procedure, shortened: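 ELISA of MCP-1 (CCL2) 24 h after chemical dosing of HUVEC in the BioMAP 4H system. Gain or loss versus DMSO fitted; parallel SRB staining (560 nm) tracked overt cytotoxicity.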

[9] = read-out: Human Leukocyte Antigen - DR isotype (HLADR), HLA-DRA (gene 3122); experiment: BSK_3C_HLADR: BioMAP Diversity Plus: 3C Assay for Human Leukocyte Antigen - DR isotype (HLADR) Biomarker Activity (AID 2283019); details: primary human endothelial cells (HUVEC); actives raise or lower the signal
Procedure, shortened: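 Compound added to primary HUVEC cultures, 24 h incubation, then HLA-DR determined by ELISA; endpoint derived by bidirectional fitting relative to DMSO negative control.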

[10] = read-out: Interleukin-8 (IL8), CXCL8 (gene 3576); experiment: BSK_3C_IL8: BioMAP Diversity Plus: 3C Assay for Interleukin-8 (IL8) Biomarker Activity (AID 2283020); details: primary human endothelial cells (HUVEC); actives raise or lower the signal
Procedure, shortened: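 IL-8 was measured by ELISA in HUVEC cultures 24 h after chemical dosing, with gain or loss of signal fitted relative to DMSO. Parallel SRB total-protein staining tracked overt cytotoxicity.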

[11] = read-out: Monokine induced gamma interferon (MIG), CXCL9 (gene 4283); experiment: BSK_3C_MIG: BioMAP Diversity Plus: 3C Assay for Monokine induced gamma interferon (MIG) Biomarker Activity (AID 2283021); details: primary human endothelial cells (HUVEC); actives raise or lower the signal
Procedure, shortened: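 ELISA measurement of MIG in human umbilical vein endothelial cells 24 h after treatment. Cytotoxicity tracked by SRB staining in parallel cultures; gain or loss of signal fitted relative to DMSO.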

[12] = target: human Vitamin D Receptor (VDR), VDR (gene 7421) (UniProt P11473); experiment: ATG_VDR_TRANS: Attagene TRANS-FACTORIAL HepG2 Assay for human Vitamin D Receptor (VDR) (AID 2283022; active = hit-call score of the fitted dose curve at least 0.9, where 1 is the maximum)
human Vitamin D Receptor (VDR), VDR (gene 7421), sequence (P11473 whole entry, looked up): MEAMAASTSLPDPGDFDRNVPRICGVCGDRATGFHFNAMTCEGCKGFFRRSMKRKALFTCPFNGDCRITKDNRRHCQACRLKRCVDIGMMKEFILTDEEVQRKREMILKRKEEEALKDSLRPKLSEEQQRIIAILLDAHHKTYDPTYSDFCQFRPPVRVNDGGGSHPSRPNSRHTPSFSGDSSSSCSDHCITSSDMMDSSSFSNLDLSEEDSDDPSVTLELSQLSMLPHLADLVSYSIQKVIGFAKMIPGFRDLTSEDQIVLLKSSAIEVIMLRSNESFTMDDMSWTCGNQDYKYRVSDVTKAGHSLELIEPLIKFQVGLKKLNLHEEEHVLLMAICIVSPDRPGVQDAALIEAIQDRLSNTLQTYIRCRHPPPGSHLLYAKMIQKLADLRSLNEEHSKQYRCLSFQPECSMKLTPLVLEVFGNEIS
Procedure, shortened: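 Multiplexed TRANS reporter in HepG2; 24 h treatment; reporter mRNA by RT-PCR plus capillary electrophoresis; upregulation scored relative to DMSO.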

[13] = BSK_3C_SRB: Viability Assessment in the BioMAP Diversity Plus: 3C Assay (AID 2283023); details: primary human endothelial cells (HUVEC);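 note: fitted both ways against DMSO so a hit may be signal rise or drop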
Procedure, shortened: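 Overt cytotoxicity is gauged in parallel confluent HUVEC cultures by SRB total-protein staining at the time of biomarker measurement, 24 h after dosing. Gain or loss of signal is fitted versus DMSO.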

[14] = read-out: Matrix Metallopeptidase 1 (MMP1), MMP1 (gene 4312); experiment: BSK_BE3C_MMP1: BioMAP Diversity Plus: BE3C Assay for Matrix Metallopeptidase 1 (MMP1) Biomarker Activity (AID 2283024); details: primary human bronchial epithelial cells; actives raise or lower the signal
Procedure, shortened: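 ELISA measurement of MMP-1 after 24 h compound exposure of primary human bronchial epithelial cells. Changes in either direction fitted relative to DMSO; parallel SRB staining checked overt cytotoxicity.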

[15] = BSK_3C_Vis: BioMAP Diversity Plus: 3C Assay for Morphology Visualization (AID 2283025); details: primary human endothelial cells (HUVEC);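 note: fitted both ways so gain or loss versus DMSO counts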;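 for AC50: light microscopy image of cell morphology used as background control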
Procedure, shortened: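 Light-microscopy visualization of HUVEC cultures at 24 h post-treatment, with DMSO as baseline for bidirectional fitting.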

[16] = read-out: Pselectin, SELP (gene 6403); experiment: BSK_4H_Pselectin: BioMAP Diversity Plus: 4H Assay for Pselectin Biomarker Activity (AID 2283026); details: primary human endothelial cells (HUVEC); actives raise or lower the signal
Procedure, shortened: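 ELISA of surface P-selectin on HUVEC, 24 h after dosing, with parallel SRB staining (0.1% after 10% TCA fixation, 560 nm) for overt cytotoxicity. Activity fitted in both directions relative to DMSO.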

[17] = BSK_4H_SRB: Viability Assessment in the BioMAP Diversity Plus: 4H Assay (AID 2283027); details: primary human endothelial cells (HUVEC);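 note: cells exposed to compound for 24 h before staining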;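 for AC50: curves fitted both ways versus DMSO so AC50 may be loss or gain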
Procedure, shortened: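 Cytotoxicity read-out in primary human endothelial cells: after 24 h compound exposure, cells were TCA-fixed (10%), stained with 0.1% SRB and absorbance taken at 560 nm. Values fitted in both directions relative to DMSO.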

[18] = BSK_BE3C_SRB: Viability Assessment in the BioMAP Diversity Plus: BE3C Assay (AID 2283028); details: primary human bronchial epithelial cells;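 for AC50: fitted both ways so AC50 may mark signal gain or loss versus DMSO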
Procedure, shortened: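 SRB total-protein staining (0.1%, after TCA fixation) of chemically dosed human bronchial epithelial primary cells at 24 h; DMSO serves as the negative control for bidirectional curve fitting.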

[19] = read-out: Urokinase-type plasminogen activator receptor (uPAR), PLAUR (gene 5329); experiment: BSK_4H_uPAR: BioMAP Diversity Plus: 4H Assay for Urokinase-type plasminogen activator receptor (uPAR) Biomarker Activity (AID 2283030); details: primary human endothelial cells (HUVEC); actives raise or lower the signal
Procedure, shortened: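 Endpoint derived via bidirectional curve fitting against DMSO baseline; readout was ELISA detection of uPAR on umbilical vein endothelial cells at 24 h post-treatment, with SRB-stained parallel cultures assessing cytotoxicity.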

[20] = read-out: Thrombomodulin, THBD (gene 7056); experiment: BSK_3C_Thrombomodulin: BioMAP Diversity Plus: 3C Assay for Thrombomodulin Biomarker Activity (AID 2283029); details: primary human endothelial cells (HUVEC); actives raise or lower the signal
Procedure, shortened: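 ELISA measurement of thrombomodulin on HUVEC surface 24 h after chemical dosing; activity fitted in both directions relative to DMSO vehicle.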

Measured: AC50

E-selectin (Homo sapiens), sequence (P16581 whole entry, looked up): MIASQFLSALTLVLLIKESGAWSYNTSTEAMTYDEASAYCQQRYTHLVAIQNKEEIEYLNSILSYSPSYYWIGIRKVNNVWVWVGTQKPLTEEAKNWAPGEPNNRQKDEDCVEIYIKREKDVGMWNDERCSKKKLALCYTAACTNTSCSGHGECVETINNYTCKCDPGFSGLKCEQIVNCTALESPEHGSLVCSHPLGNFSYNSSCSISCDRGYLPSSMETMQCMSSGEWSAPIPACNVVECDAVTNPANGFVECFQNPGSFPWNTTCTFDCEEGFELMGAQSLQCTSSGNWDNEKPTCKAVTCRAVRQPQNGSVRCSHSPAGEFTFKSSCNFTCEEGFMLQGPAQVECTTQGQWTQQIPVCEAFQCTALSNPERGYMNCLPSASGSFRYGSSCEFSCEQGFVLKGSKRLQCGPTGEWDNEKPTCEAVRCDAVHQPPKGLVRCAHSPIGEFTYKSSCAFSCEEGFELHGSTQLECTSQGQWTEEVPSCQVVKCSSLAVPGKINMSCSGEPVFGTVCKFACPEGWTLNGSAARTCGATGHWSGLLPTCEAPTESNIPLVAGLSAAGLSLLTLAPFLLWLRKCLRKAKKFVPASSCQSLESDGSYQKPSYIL

CCCC1COC(Cn2cncn2)(c2ccc(Cl)cc2Cl)O1 (stereo not given)
not listed: [20]
inactive: all other assays above

Oc1ccccc1-c1ccccc1
active: [3] 56.3 µM and 26.8 µM
not listed: [20]
inactive: all other assays above

COc1ccc(C(c2ccc(OC)cc2)C(Cl)(Cl)Cl)cc1
active: [5] 25.6 µM | [7] 26.4 µM | [8] 13.3 µM | [9] 25.8 µM | [10] 24.9 µM | [13] 20.1 µM | [14] 6.22 µM | [15] 15.2 µM | [16] 33.4 µM | [17] 26.9 µM | [18] 19.4 µM
inactive: [1] | [2] | [3] | [4] | [6] | [11] | [12] | [19]

COc1nc(C)nc(NC(=O)NS(=O)(=O)c2ccccc2Cl)n1
not listed: [4]
inactive: all other assays above

CNC(=S)S
active: [5] 12.8 µM | [9] 20 µM | [13] 13.3 µM | [15] 13.2 µM | [17] 20 µM
not listed: [4]
inactive: all other assays above

Source: PubChem BioAssay (EPA / NIEHS)
